# ± gives the standard deviation of the averaged measurements.
# Columns and labels:
# Test in all cases: promoter activity interaction Z-score (Lux/OD deviation from empty-vector control); higher = stronger promoter induction by the compound
# [1] = test system: E. coli BW25113 acrABp lux reporter
# How it was run: (§1)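 At 37°C, E. coli BW25113 reporter cultures in 40 µl LB Lennox in 384-well plates were read for OD600 and luminescence every 30 min for 12 h. Windows were 0–8 h for wild type and 1–9 h for deletion strains, and wells under 10% of the median growth value were removed. The score is the Z-transformed residual of growth-normalised luminescence against a control fit.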
# [2] = test system: E. coli BW25113 micFp lux reporter
# How it was run: as §1
# [3] = test system: E. coli BW25113 ompFp lux reporter
# How it was run: as §1
# [4] = test system: E. coli BW25113 robp lux reporter
# How it was run: as §1
# [5] = test system: E. coli BW25113 soxSp lux reporter
# How it was run: as §1
# [6] = test system: E. coli BW25113 tolCp lux reporter
# How it was run: as §1
# [7] = 23 µg/ml, genetic background: wild type
# [8] = 23 µg/ml, genetic background: ΔmarA
# [9] = 23 µg/ml, genetic background: Δrob
# [10] = 23 µg/ml, genetic background: ΔsoxS
# [11] = 46 µg/ml, genetic background: wild type
# [12] = 46 µg/ml, genetic background: ΔmarA
# [13] = 46 µg/ml, genetic background: Δrob
# [14] = 46 µg/ml, genetic background: ΔsoxS
# [15] = 92.1 µg/ml, genetic background: wild type
# [16] = 92.1 µg/ml, genetic background: ΔmarA
# [17] = 92.1 µg/ml, genetic background: Δrob
# [18] = 92.1 µg/ml, genetic background: ΔsoxS
# [19] = 184.2 µg/ml, genetic background: wild type
# [20] = 184.2 µg/ml, genetic background: ΔmarA
# [21] = 184.2 µg/ml, genetic background: Δrob
# [22] = 184.2 µg/ml, genetic background: ΔsoxS
compound,measurement,setting,value
COc1cc(/C=C/C(=O)CC(=O)/C=C/c2ccc(O)c(OC)c2)ccc1O [Curcumin],promoter activity interaction Z-score,[1]; [7],-0.214 ± 0.21
same,promoter activity interaction Z-score,[1]; [8],1.82 ± 1
same,promoter activity interaction Z-score,[1]; [9],0.162 ± 0.49
same,promoter activity interaction Z-score,[1]; [10],0.139 ± 0.18
same,promoter activity interaction Z-score,[1]; [11],0.341 ± 0.83
same,promoter activity interaction Z-score,[1]; [12],1.2 ± 0.066
same,promoter activity interaction Z-score,[1]; [13],0.14 ± 0.34
same,promoter activity interaction Z-score,[1]; [14],0.0402 ± 0.48
same,promoter activity interaction Z-score,[1]; [15],0.529 ± 0.2
same,promoter activity interaction Z-score,[1]; [16],1.08 ± 0.031
same,promoter activity interaction Z-score,[1]; [17],0.869 ± 0.75
same,promoter activity interaction Z-score,[1]; [18],0.0855 ± 0.34
same,promoter activity interaction Z-score,[1]; [19],0.33 ± 0.052
same,promoter activity interaction Z-score,[1]; [20],1.06 ± 1.1
same,promoter activity interaction Z-score,[1]; [21],1.36 ± 1.6
same,promoter activity interaction Z-score,[1]; [22],0.0296 ± 0.41
same,promoter activity interaction Z-score,[2]; [7],-0.542 ± 0.23
same,promoter activity interaction Z-score,[2]; [8],0.217 ± 0.034
same,promoter activity interaction Z-score,[2]; [9],-0.24 ± 0.022
same,promoter activity interaction Z-score,[2]; [10],-0.0851 ± 0.53
same,promoter activity interaction Z-score,[2]; [11],-0.984 ± 0.24
same,promoter activity interaction Z-score,[2]; [12],0.275 ± 0.043
same,promoter activity interaction Z-score,[2]; [13],-0.0884 ± 0.0078
same,promoter activity interaction Z-score,[2]; [14],0.00161 ± 0.34
same,promoter activity interaction Z-score,[2]; [15],-0.158 ± 0.37
same,promoter activity interaction Z-score,[2]; [16],0.257 ± 0.096
same,promoter activity interaction Z-score,[2]; [17],-0.122 ± 0.094
same,promoter activity interaction Z-score,[2]; [18],-0.241 ± 0.17
same,promoter activity interaction Z-score,[2]; [19],-0.608 ± 0.096
same,promoter activity interaction Z-score,[2]; [20],0.122 ± 0.096
same,promoter activity interaction Z-score,[2]; [21],-0.251 ± 0.11
same,promoter activity interaction Z-score,[2]; [22],0.0295 ± 0.21
same,promoter activity interaction Z-score,[3]; [7],-0.638 ± 0.26
same,promoter activity interaction Z-score,[3]; [8],0.332 ± 0.5
same,promoter activity interaction Z-score,[3]; [9],0.137 ± 1.3
same,promoter activity interaction Z-score,[3]; [10],-0.824 ± 0.29
same,promoter activity interaction Z-score,[3]; [11],-0.568 ± 0.12
same,promoter activity interaction Z-score,[3]; [12],0.31 ± 0.57
same,promoter activity interaction Z-score,[3]; [13],0.208 ± 0.91
same,promoter activity interaction Z-score,[3]; [14],-0.0625 ± 1.2
same,promoter activity interaction Z-score,[3]; [15],-0.201 ± 0.71
same,promoter activity interaction Z-score,[3]; [16],-0.362 ± 0.33
same,promoter activity interaction Z-score,[3]; [17],0.836 ± 0.9
same,promoter activity interaction Z-score,[3]; [18],-0.27 ± 0.58
same,promoter activity interaction Z-score,[3]; [19],-0.368 ± 0.11
same,promoter activity interaction Z-score,[3]; [20],-0.675 ± 0.88
same,promoter activity interaction Z-score,[3]; [21],-0.647 ± 0.46
same,promoter activity interaction Z-score,[3]; [22],-0.351 ± 0.82
same,promoter activity interaction Z-score,[4]; [7],0.788 ± 0.71
same,promoter activity interaction Z-score,[4]; [8],1.07 ± 0.14
same,promoter activity interaction Z-score,[4]; [9],0.0477 ± 0.46
same,promoter activity interaction Z-score,[4]; [10],0.332 ± 0.6
same,promoter activity interaction Z-score,[4]; [11],0.38 ± 0.33
same,promoter activity interaction Z-score,[4]; [12],1.13 ± 0.87
same,promoter activity interaction Z-score,[4]; [13],0.606 ± 0.79
same,promoter activity interaction Z-score,[4]; [14],0.859 ± 0.5
same,promoter activity interaction Z-score,[4]; [15],0.913 ± 0.078
same,promoter activity interaction Z-score,[4]; [16],0.411 ± 0.0043
same,promoter activity interaction Z-score,[4]; [17],0.829 ± 1.5
same,promoter activity interaction Z-score,[4]; [18],-0.797 ± 0.19
same,promoter activity interaction Z-score,[4]; [19],-0.161 ± 0.49
same,promoter activity interaction Z-score,[4]; [20],0.0014 ± 0.21
same,promoter activity interaction Z-score,[4]; [21],0.959 ± 1.3
same,promoter activity interaction Z-score,[4]; [22],0.501 ± 0.48
same,promoter activity interaction Z-score,[5]; [7],-0.156 ± 0.019
same,promoter activity interaction Z-score,[5]; [8],0.209 ± 0.098
same,promoter activity interaction Z-score,[5]; [9],-0.0921 ± 0.039
same,promoter activity interaction Z-score,[5]; [10],0.264 ± 0.5
same,promoter activity interaction Z-score,[5]; [11],-0.559 ± 0.02
same,promoter activity interaction Z-score,[5]; [12],0.12 ± 0.11
same,promoter activity interaction Z-score,[5]; [13],-0.0695 ± 0.0052
same,promoter activity interaction Z-score,[5]; [14],0.244 ± 0.33
same,promoter activity interaction Z-score,[5]; [15],-0.204 ± 0.11
same,promoter activity interaction Z-score,[5]; [16],-0.148 ± 0.051
same,promoter activity interaction Z-score,[5]; [17],-0.206 ± 0.015
same,promoter activity interaction Z-score,[5]; [18],-0.186 ± 0.41
same,promoter activity interaction Z-score,[5]; [19],-0.42 ± 0.036
same,promoter activity interaction Z-score,[5]; [20],-0.399 ± 0.12
same,promoter activity interaction Z-score,[5]; [21],-0.341 ± 0.14
same,promoter activity interaction Z-score,[5]; [22],-0.153 ± 0.15
same,promoter activity interaction Z-score,[6]; [7],-0.731 ± 0.53
same,promoter activity interaction Z-score,[6]; [8],-0.0769 ± 0.49
same,promoter activity interaction Z-score,[6]; [9],-0.819 ± 0.47
same,promoter activity interaction Z-score,[6]; [10],0.356 ± 0.35
same,promoter activity interaction Z-score,[6]; [11],-0.815 ± 0.45
same,promoter activity interaction Z-score,[6]; [12],0.181 ± 0.66
same,promoter activity interaction Z-score,[6]; [13],-0.0696 ± 0.8
same,promoter activity interaction Z-score,[6]; [14],-0.467 ± 0.52
same,promoter activity interaction Z-score,[6]; [15],-0.469 ± 0.65
same,promoter activity interaction Z-score,[6]; [16],0.826 ± 0.17
same,promoter activity interaction Z-score,[6]; [17],-0.739 ± 0.063
same,promoter activity interaction Z-score,[6]; [18],0.259 ± 0.43
same,promoter activity interaction Z-score,[6]; [19],-0.549 ± 0.6
same,promoter activity interaction Z-score,[6]; [20],-0.037 ± 0.23
same,promoter activity interaction Z-score,[6]; [21],-0.376 ± 0.11
same,promoter activity interaction Z-score,[6]; [22],0.000633 ± 0.47

# From the supplement of paper PMC12282887
